According to PubChem BioAssay (EPA / NIEHS):
Activity calls are given as the source filed them. Rule for the calls: active = hit-call score of the fitted dose curve at least 0.9, where 1 is the maximum; inactive = score below 0.9.

read-out: flavin-containing dimethylaniline monooxygenases 3 (FMO3), FMO3 (gene 2328); assay: LTEA_HepaRG_FMO3: Life Technologies and Expression Analysis (LTEA) Assay for flavin-containing dimethylaniline monooxygenases 3 (FMO3) using HepaRG (AID 2283453); details: mRNA level, 48 h; actives raise or lower the signal;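 for AC50: FMO3 transcript by TaqMan qRT-PCR normalized to ACTB GAPDH and POLR2A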
Description: LTEA_HepaRG is a cell based, multiplexed-readout assay that uses HepaRG, a human liver cell line, with measurements taken at 48 hours after chemical dosing on a 96-well plate.LTEA_HepaRG_FMO3 is one of 102 assay component(s) measured in the LTEA HepaRG cell culture assay. It is a marker of NR mediated metabolism.Data from the assay component LTEA_HepaRG_FMO3 was analyzed into 1 endpoint. This assay endpoint, LTEA_HepaRG_FMO3, was analyzed with bidirectional fitting relative to DMSO as the negative control and baseline of activity. Using a type of inducible reporter, measures of mRNA induction for gain or loss-of-signal activity can be used to understand regulation of transcription factor activity. To generalize the intended target to other relatable targets, this assay endpoint is annotated to the oxidoreductase intended target family, where the subfamily is […].
A total of 1060 chemcials from the ToxCast library were tested in eight-point concentration-response experiments. Cell culture and cytotoxicity assays were conducted at Thermo Fisher Scientific's Custom Services facility (Madison, WI). A single lot of human HepaRG cells (Thermo Fisher Scientific, Frederick, MD) was used for the cell culture experiments. 96-well format collagen type I coated plates of human HepaRG cells were prepared using established methods. Briefly, cryopreserved HepaRG cells were thawed, plated at a density of approximately 100,000 cells/well in HepaRG Thaw, Plate, and General Purpose media (HPRG770, Thermo Fisher Scientific), and incubated for 48 hours. 0.5% DMSO was selected as vehicle control to balance the requisite need of DMSO in HepaRG cultures to maintain differentiation (for example, baseline metabolism, proportions of hepatocytes vs. cholangiocytes), while enabling further hepatic receptor pathway activation (for example, PXR and CAR) in response to chemical exposure. 48 hours after plating, the culture medium was replaced with HepaRG Serum-Free Incudtion Media. Cells were exposed to each test chemical in duplicate and maintained in CO2 incubators for another 48 hours. Chemical plates were thawed to room temperature and 200x concentrations of treatment groups were prepared. 8-point conentration-reponse curves were made with the highest exposure at 100 uM, followed by half-log dilutions, all in 0.5% DMSO. Each test plate contained variouse controls, induction positive controls (1mM phenobarbital), cytotoxicity positive controls ([…] aflatoxin B1), vehicle controls (0.5% DMSO), and total lysis controls (0.5% DMSO). Cell morphology images were taken using an Essen IncuCyte FLR automated microscope, with six 96-well plates imaged in about 24 minutes. Images were captured and exported and JPEG files. Spent culture media was transfered to black-well plates for the LDH assay, and remaining media was sorted at -80 C for later use. Cells were treated with RLT buffer and frozen until shipped for gene expression analysis. Total RNA was isolated from the cell suspension in 75 uL of Buffer RLT (Qiagen, Germantown, MD 20874) by Quintiles/Expression Analysis (Durham, NC) using a custom isolation procedure. Total RNA from each plate well was transferred to a preamplification plate. Fluidigm's 96.96 Dynamic ArrayTM (Fluidigm, Amsterdam, the Netherlands) technology was used for gene expression analyses by quantitative reverse transcription polymerase chain reaction (qRT-PCR, performed by Quintiles/Expression Analysis, Durham, NC)89. Standard TaqManTM Assays (Applied Biosystems/ThermoFisher Scientific, Foster City, CA) were used to assess the expression of 93 genes selected based on their selectivity and sensitivity to important hepatic receptors known to be modulated by environmental chemicals; importance in human hepatocyte functionality; and hepatotoxicity. […]

Structure (SMILES)	AC50	outcome
Nc1ccc2c(c1)C(=O)c1ccccc1C2=O	12 µM (active)	–
CCCc1cc(=O)[nH]c(=S)[nH]1	–	inactive
c1cc(-c2ccncc2)ccn1	–	inactive
CCCCOC(=O)CCCCCCCCC(=O)OCCCC	–	inactive
CCCCCCOCCO	–	inactive
COc1ccc(C)cc1N	–	inactive
CCCCC(CC)COC(=O)CC(C(=O)OCC(CC)CCCC)S(=O)(=O)O (stereo not given)	77.4 µM (active)	–
CCCCN(CCCC)CCCC	–	inactive
FC(F)(F)C(F)(F)C(F)(F)C(F)(F)C(F)(F)C(F)(F)CCI	–	inactive
O=[N+]([O-])C(CO)(CO)CO	–	inactive
CC=Cc1ccc(O)c(OC)c1	–	inactive
C[Si]1(C)O[Si](C)(C)O[Si](C)(C)O[Si](C)(C)O1	–	inactive
NCCO	–	inactive
Nc1ccccc1N	63.7 µM (active)	–
CCCCCCCCCCO	–	inactive
Oc1ccc2c(c1)OC[C@@H](N1CCC(O)(c3ccc(F)cc3)CC1)[C@H]2O	–	inactive
O=C(O)CCCCC(=O)O	–	inactive
Cc1nc(C)nc(N2C[C@@H](C)N(c3ccnc([C@@H](C)O)n3)[C@@H](C)C2)n1	–	inactive
CCCCCCCCCCCC(=O)OC	–	inactive
CC(=O)OCCOCCOCCOC(C)=O	–	inactive

Structure (SMILES)	AC50	outcome
Cc1ccccc1Cl	–	inactive
CCCCCCCCCCCCCCCC	–	inactive
CCCCCCCCCCCCCO	–	inactive
COc1ccc(S(=O)(=O)N2C(=O)[C@@](c3ccccc3OC)(N3C[C@H](O)C[C@H]3C(=O)N(C)C)c3cc(Cl)ccc32)c(OC)c1	43.3 µM (active)	–
C[C@]12C=CC(=O)C=C1CC[C@@H]1[C@@H]2C(=O)C[C@@]2(C)[C@H]1CC[C@]2(O)C(=O)CO	–	inactive
Cc1cccc(C)c1O	–	inactive
Nc1ccc(S(=O)(=O)c2ccc(N)cc2)cc1	–	inactive
CCOc1ccc2c(c1)C(C)=CC(C)(C)N2	–	inactive
Cc1c(C(=O)O)c(O)cc2c1C(=O)c1c(O)c([C@@H]3O[C@H](CO)[C@@H](O)[C@H](O)[C@H]3O)c(O)c(O)c1C2=O	–	inactive
CCCCCCCCCCC	–	inactive
COc1cc(C=O)ccc1O	–	inactive
COc1cc(S(=O)(=O)O)c(C)cc1N=Nc1c(O)ccc2cc(S(=O)(=O)O)ccc12	–	inactive
CC(=O)Oc1ccccc1C(=O)O	–	inactive
O=C(N[C@@H](Cc1ccccc1)[C@@H](O)C(=O)N1C[C@@H](O)[C@@H](O)C1)c1cc2cc(Cl)ccc2[nH]1	–	inactive
CNCc1cc(F)ccc1Oc1ccc(Cl)c(Cl)c1	93.3 µM (active)	–
CC1(C)NC(=O)NC1=O	–	inactive
CC(C)(C)c1cc(O)c(C(C)(C)C)cc1O	78.1 µM (active)	–
O=C(O)Cc1ccccc1Nc1c(Cl)cccc1Cl	–	inactive
Cc1ccc(C)c(C)c1	–	inactive
CCOC(=O)CCC(=O)OCC	–	inactive
